Rows were chosen to be rich in hits. Some 9.3% of all compounds tested hit in one or more screens of this group.
ELG1 repair inh – qHTS screen for small molecules that inhibit ELG1-dependent DNA repair in human embryonic kidney (HEK293T) cells expressing luciferase-tagged ELG1. HEK293T ELG1-luciferase reporter, luminescence, 16 h; DNA damage induced by 5-fluorouridine. Potency, µM (titrated, usually from 46.1 µM), inactives show top-dose activity change, negative = inhibition, usual class: inhibitors. 330,000 tested, 2.3% active. AID 504467, 2011; also: % is scaled to controls: 0 for no effect and ±100 for the full control effect; nearly all actives have a fitted effect of over 55% in size
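Overnight (16 hr) co-exposure of 2,000 cells/well to 5-fluorouridine and compound at 37 °C preceded detection. Luciferase was quantified via ONE-Glo luminescence; loss of signal denotes inhibition.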
FLuc counter – qHTS profiling assay for firefly luciferase inhibitor/activator using purifed enzyme and Km concentrations of substrates (counterscreen for miR-21 project); purified FLuc, Km substrates, luminescence inhibition; Potency, µM (series often up to 57.5 µM), for the others: top-dose activity change, negative = inhibition, usual class: inhibitors; AID 588342, 2011; 360,000 tested, 6.9% active; Luciferin 4-monooxygenase (Photinus pyralis), P08659;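 also: plate controls were vehicle for no effect and reference inhibitor for full effect; nearly all actives have a fitted effect of over 55% in size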
Target sequence (P08659 whole entry, looked up): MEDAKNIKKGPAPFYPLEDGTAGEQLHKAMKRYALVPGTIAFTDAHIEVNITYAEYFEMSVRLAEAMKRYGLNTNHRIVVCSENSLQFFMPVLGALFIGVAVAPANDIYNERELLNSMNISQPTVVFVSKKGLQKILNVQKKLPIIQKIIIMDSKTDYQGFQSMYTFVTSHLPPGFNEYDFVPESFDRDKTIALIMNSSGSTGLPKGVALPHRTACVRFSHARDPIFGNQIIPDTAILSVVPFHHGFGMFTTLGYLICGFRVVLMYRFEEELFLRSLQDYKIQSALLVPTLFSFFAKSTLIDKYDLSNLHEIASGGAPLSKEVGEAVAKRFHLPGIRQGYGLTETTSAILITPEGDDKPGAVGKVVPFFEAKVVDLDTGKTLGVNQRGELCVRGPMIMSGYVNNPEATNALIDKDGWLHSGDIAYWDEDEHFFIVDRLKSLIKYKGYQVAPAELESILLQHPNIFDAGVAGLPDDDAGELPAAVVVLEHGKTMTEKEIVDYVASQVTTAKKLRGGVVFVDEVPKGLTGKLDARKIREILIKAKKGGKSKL
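Purified P. pyralis luciferase (10nM final) with 10uM D-luciferin and 10uM ATP (Km levels) in 50mM Tris acetate pH 7.5, 10mM Mg acetate, 0.01% Tween-20, 0.05% BSA; qHTS 6-point titration, ~60 µM downward; luminescence read.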
NPC1 prom act – qHTS Assay for NPC1 Promoter Activators; Potency, µM (titrated, usually from 9.22 µM), inactives show at the highest dose activation, usual class: activators; AID 485313, 2010; Huh7 NPC1 promoter luciferase reporter, 24 h; 320,000 tested, 2.4% active; also: % of control where 0% means no effect; nearly all actives have a fitted effect of over 60% in size
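NPC1 promoter–luciferase Huh7 cells; 24 h compound; luminescence.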
Rab9 prom act – qHTS Assay for Rab9 Promoter Activators. Huh7 Rab9 promoter-luciferase reporter, luminescence, 24 h. Potency, µM (highest dose often 9.22 µM), for inactives: at the top dose activation, negative = inhibition, actives largely listed as activators. 320,000 tested, 2.8% active. AID 485297, 2010; also: % of control where 0% means no effect; nearly all actives have a fitted effect of over 60% in size
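Huh7 cells stably carrying a Rab9 promoter-luciferase reporter, 1500 cells per well in OP-MEM I with 10% FBS, treated with compound 24 hours at 37C. Luciferase activity read by luminescence after 10 minutes with Amplite reagent.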
SMN2 splice enh – qHTS Assay for Enhancers of SMN2 Splice Variant Expression; Potency, µM (doses to about 46.1 µM), for the others: top-dose activity change, positive = activation, actives largely listed as activators; 210,000 tested, 2.8% active; HEK293 SMN2-luciferase splicing reporter, luminescence, 30-36 h; also: % of control where 0% means no effect; nearly all actives have a fitted effect of over 55% in size
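qHTS luciferase splicing reporter: luminescence rises when SMN2 exon 7 is included in transfected HEK293 cells. Compound exposure lasted 30-36 h at 37C, with 4.5 mM final sodium butyrate as control, followed by a ONE-Glo read.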
ELG1 genotoxic – qHTS screen for small molecules that induce genotoxicity in human embryonic kidney (HEK293T) cells expressing luciferase-tagged ELG1; Potency, µM (top dose mostly 46 µM), without a hit: top-dose activity change, positive = activation, hits mostly activators; 330,000 tested, 1.3% active; HEK293T ELG1-luciferase reporter, luminescence, 16 h; AID 504466, 2011; also: % of control where 0% means no effect; nearly all actives have a fitted effect of over 60% in size
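Genotoxicity was scored as increased ELG1-luciferase reporter signal, measured by ONE-Glo luminescence (30 min, room temperature). Compound or vehicle exposure of the HEK293T reporter cells lasted 16 hr at 37°C.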
Starred values were filed as active, the others as inactive; ? = inconclusive; · = not tested or not shown; [ ] = dose if it differs, or a comment. Calls follow the shape of the dose curve; as a rule, active = well fitted curve in the direction sought with a large enough effect; inconclusive = small, poorly fitted or top-dose-only effect, or another doubt; inactive = no such curve, though single readings can be large; an effect the other way counts as inactive or inconclusive. Potency is read from the fitted curve at half-maximal effect.

SMILES	ELG1 repair inh	FLuc counter	NPC1 prom act	Rab9 prom act	SMN2 splice enh	ELG1 genotoxic
COc1ccccc1CNS(=O)(=O)c1ccc2c(c1)N(C(C)=O)CC(C)S2 (stereo unspecified)	9.7%	-1.5%	0.6%	-10.3%	·	-0.8%
CCn1nnnc1SCC(=O)Nc1ccc2c(c1)OCCO2	?	15.1µM*	2.82µM*	?	11.2µM*	?
N/C(=N\OC(=O)c1ccc(Cl)c(Cl)c1)c1cccnc1	?	8.49µM*	13.0%	10.1%	-3.4%	11.1%
COc1ccc(CCNC(=O)c2nn(C)c3c2CS(=O)(=O)c2ccccc2-3)c(OC)c1	23.1µM*	-1.8%	-7.5%	-0.4%	·	-16.4%
Nc1nc(N2CCN(C(=O)c3ccco3)CC2)nc2ccccc12	?	19µM*	27.2%	?	12.6µM*	13.2%
COc1cc(/C=C/c2sc3ccccc3[n+]2CCCS(=O)(=O)[O-])ccc1O	-11.4%	13.5µM*	-9.4%	-2.6%	-43.0%	-5.4%
COc1ccc(C2c3ccc(O)cc3Oc3ncn4nc(-c5ccccn5)nc4c32)cc1OC (stereo unspecified)	20.6µM*	2.8%	-0.6%	1.5%	·	0.6%
COc1ccc(CCNC(=O)C2CCN(S(=O)(=O)c3ccc(NC(C)=O)cc3)CC2)cc1OC	-1.1%	-0.9%	-3.8%	-0.2%	·	-0.3%
CC1(OC(=O)c2cnc3ccccc3n2)C(=O)C=C2C=C(c3ccsc3)OC=C2C1=O (stereo unspecified)	·	·	·	·	6.6%	·
Clc1cc2c(cc1/C=N/Nc1nc(N3CCOCC3)nc(N3CCOCC3)n1)OCO2	?	-7.5%	-0.5%	-0.1%	-5.1%	-0.5%
COc1ccc(N2CCN(C(=O)c3ccc(-c4ccccc4)cc3)CC2)cc1	3.2%	1.0%	-0.9%	-0.4%	·	0.6%
Cc1ccc(-c2nc(-c3ccncc3)no2)cc1Cl	?	2.69µM*	2µM*	3.16µM*	·	?
O=Cc1ccc(OCc2ccc3ccccc3c2)cc1	?	5.36µM*	14.8%	?	·	?
Cc1cc(SCC(=O)c2ccccc2)n2ncc(-c3ccccc3)c2n1	?	9.53µM*	5.01µM*	3.55µM*	·	8.6%
Cc1ccc(-c2csc(NC(=O)c3ccc(Br)cc3)c2C(=O)O)cc1	?	12µM*	2.51µM*	3.55µM*	·	1.9%
CC1(C)CC(=O)c2sc(NC(=O)c3cccs3)nc2C1	?	0.757µM*	?	0.501µM*	2.24µM*	?
Cc1ccc2oc(-c3ccc(NC(=O)CC(C)C)cc3)nc2c1	?	0.757µM*	0.282µM*	?	?	2.31µM*
CS(=O)(=O)Nc1cccc(C2=NN(C(=O)CCC(=O)O)C(c3cccs3)C2)c1 (stereo unspecified)	-0.6%	0.4%	0.1%	?	·	0.5%
Clc1ccc([C@H](Cn2ccnc2)OCc2csc3c(Cl)cccc23)c(Cl)c1	·	·	·	·	4.0%[20.6 µM]	·
COC(=O)c1c(NC(=O)CSc2nc3ccccc3c(=O)n2-c2ccccc2)sc(C)c1C	-18.8%	4.3%	0.0%	0.9%	-1.0%	-3.6%
COc1cc(C(=O)NC2CC3CCCC(C2)N3Cc2ccccc2)cc(OC)c1OC (stereo unspecified)	-2.1%	-0.6%	-5.3%	6.3%	·	-2.8%
Cc1ccc(F)cc1NC(=O)CCc1c(C)nn(-c2ccc(N3CCCC3)nn2)c1C	·	-16.9%	·	·	·	·
N/C(COc1ccc(Cl)cc1)=N\NS(=O)(=O)c1ccccc1	4.6%	4.3%	-1.2%	2.1%	-8.7%	0.2%
O=C(CN(C(=O)CCC(=O)Nc1ccccn1)c1ccc(F)cc1)NCc1ccco1	0.7%	1.8%	-1.0%	0.4%	·	-4.7%
Nn1c(SCC(=O)Nc2ccc3c(c2)OCCO3)nncc1=O	-7.2%	21.3µM*	-0.6%	16.5%	·	0.2%
SMILES	ELG1 repair inh	FLuc counter	NPC1 prom act	Rab9 prom act	SMN2 splice enh	ELG1 genotoxic
CC(C)(CNC(=O)C1CCCN1C(=O)c1cccs1)N1CCOCC1 (stereo unspecified)	4.7%	-1.4%	-2.2%	-9.2%	12.3%	2.1%
COc1ccc(C(=O)NCC(=O)N/N=C(\C)c2ccco2)cc1OC	?	-0.1%	0.8%	-3.7%	·	-0.2%
CCSc1nnc(NC(=O)Cc2ccc(OC)cc2)s1	?	0.0%	0.7%	9.7%	-6.5%	0.2%
O=C(Nc1ccc(C(=O)N2CCCC2)cc1)c1ccccc1F	?	?	?	?	?	8.2µM*
CCS(=O)(=O)c1ncc(N(Cc2ccco2)Cc2sccc2C)c(C(=O)Nc2ccc(C)cc2C)n1	·	-2.7%	·	·	·	·
COCCn1c(C)cc(C(=O)COC(=O)c2cncc(Br)c2)c1C	?	7.57µM*	?	?	-5.9%	?
COc1ccccc1C(C)NCC(=O)Nc1ccccc1C(F)(F)F (stereo unspecified)	4.1%	-9.3%	-0.5%	6.4%	4.47µM*	-4.5%
O=C(O/N=C1\CCS(=O)(=O)c2sccc21)c1ccc(F)cc1	4.6%	?	-1.4%	-4.9%	2.8%	0.0%
O=C(Oc1ccc(/C=N/NC(=O)c2ccccn2)cc1)c1cccc(Br)c1	?	-6.2%	3.98µM*	3.55µM*	·	16.4µM*
CC(C)(C)c1ccc(C(=O)Nc2cccnc2)cc1	?	2.69µM*	2.82µM*	3.98µM*	·	2.31µM*
Cc1ccccc1-c1nnc(SCC(=O)Nc2ccc3c(c2)OCCO3)n1N	-12.4%	-6.0%	0.4%	-2.6%	-4.7%	2.5%
O=C(Nc1ccc(F)cc1)Nc1ccccc1N1CCCCC1	13µM*	-8.1%	-4.3%	-8.9%	·	-7.2%
COc1ccc(-n2nc(C(=O)NCC(=O)N3CCCCC3)c3ccccc3c2=O)c(OC)c1	?	3.79µM*	23.0%	?	·	?
COc1ccccc1NC(=O)c1oc2ccccc2c1NC(=O)C1CC1	2.7%	-16.0%	3.0%	1.0%	·	-1.9%
CC(C)Cc1nn2cc(-c3cccc(Br)c3)nc2s1	·	0.426µM*	·	·	-1.5%	·
C=CCn1c(=N)c(C#N)cc2c(=O)n3ccccc3nc21	8.2%	2.0%	-0.6%	-1.4%	18.8%	5.2%

Bioassay records from PubChem BioAssay.
